# Results as given in the supplement of paper PMC8728848.
# The sample as a whole holds a higher share of the strongest signals than the screen did.
# What was measured:
# Experiment in all cases: glycan array binding signal (z-score within array); higher = stronger binding
# Conditions in all cases: glycan notation: IUPAC condensed, linker removed
# [1] = biological target: GlcNAc(b1-2)[GlcNAc(b1-4)]Man(a1-3)[GlcNAc(b1-4)][GlcNAc(b1-2)[GlcNAc(b1-6)]Man(a1-6)]Man(b1-4)GlcNAc(b1-4)GlcNAc
# Method in brief: (§1)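 From the Consortium for Functional Glycomics database, 3228 arrays were curated, keeping only those whose protein sequence was available. Binding is given as a within-array Z-score averaged across arrays sharing a protein sequence and across linkers. Negative Z-scores can be read as non-binding.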
# GlcNAc(b1-3)Gal = biological target: GlcNAc(b1-3)Gal
# Method in brief: as §1
# [2] = biological target: GlcNAc(b1-3)Gal(b1-4)GlcNAc
# Method in brief: as §1
# [3] = biological target: GlcNAc(b1-3)Gal(b1-4)GlcNAc(b1-3)Gal(b1-4)GlcNAc(b1-3)Gal(b1-4)GlcNAc(b1-2)[GlcNAc(b1-3)Gal(b1-4)GlcNAc(b1-3)Gal(b1-4)GlcNAc(b1-3)Gal(b1-4)GlcNAc(b1-6)]Man(a1-6)[GlcNAc(b1-3)Gal(b1-4)GlcNAc(b1-3)Gal(b1-4)GlcNAc(b1-3)Gal(b1-4)GlcNAc(b1-2)Man(a1-3)]Man(b1-4)GlcNAc(b1-4)[Fuc(a1-6)]GlcNAc
# Method in brief: as §1
# [4] = biological target: GlcNAc(b1-3)Gal(b1-4)GlcNAc(b1-3)Gal(b1-4)GlcNAc(b1-3)GalNAc
# Method in brief: as §1
# Man(a1-2)Man(a1-3)Man = biological target: Man(a1-2)Man(a1-3)Man
# Method in brief: as §1
# [5] = biological target: Man(a1-2)Man(a1-3)[Man(a1-2)Man(a1-6)]Man(a1-6)[Man(a1-2)Man(a1-2)Man(a1-3)]Man(b1-4)GlcNAc(b1-4)GlcNAc
# Method in brief: as §1
# [6] = biological target: Man(a1-3)[Man(a1-6)]Man(a1-6)[Man(a1-2)Man(a1-3)]Man(b1-4)GlcNAc(b1-4)GlcNAc
# Method in brief: as §1
# [7] = biological target: Neu5Ac(a2-3)Gal(b1-3)GlcNAc
# Method in brief: as §1
# Neu5Ac(a2-3)Gal(b1-4)Glc = biological target: Neu5Ac(a2-3)Gal(b1-4)Glc
# Method in brief: as §1
# [8] = biological target: Neu5Ac(a2-3)Gal(b1-4)GlcNAc(b1-3)Gal(b1-4)GlcNAc(b1-3)GalNAc
# Method in brief: as §1
# [9] = biological target: Neu5Ac(a2-3)Gal(b1-4)[Fuc(a1-3)]GlcNAc(b1-3)GalNAc
# Method in brief: as §1
# [10] = biological target: Neu5Ac(a2-3)Gal(b1-4)[Fuc(a1-3)]GlcNAc(b1-6)[Neu5Ac(a2-3)Gal(b1-3)]GalNAc
# Method in brief: as §1
# Neu5Ac(a2-6)Gal = biological target: Neu5Ac(a2-6)Gal
# Method in brief: as §1
# [11] = biological target: Neu5Ac(a2-6)Gal(b1-4)GlcNAc(b1-2)Man(a1-3)[Neu5Ac(a2-6)Gal(b1-4)GlcNAc(b1-2)Man(a1-6)]Man(b1-4)GlcNAc(b1-4)GlcNAc
# Method in brief: as §1
# [12] = biological target: Neu5Ac(a2-6)Gal(b1-4)GlcNAc(b1-3)Gal(b1-4)GlcNAc
# Method in brief: as §1
# [13] = biological target: Neu5Ac(a2-6)Gal(b1-4)GlcNAc(b1-3)Gal(b1-4)GlcNAc(b1-3)Gal(b1-4)GlcNAc(b1-2)Man(a1-3)[Neu5Ac(a2-6)Gal(b1-4)GlcNAc(b1-3)Gal(b1-4)GlcNAc(b1-3)Gal(b1-4)GlcNAc(b1-2)Man(a1-6)]GalNAc
# Method in brief: as §1
binder,measurement,setting,value
PX9961U-pdi-543-24-543 (Parabacteroides distasonis) (protein) EEPVGEFLPGQVESEENIEGIVTGAYAVLDGYYASDAINSGCSNWQFGDVVSDDAYKGGGGTGDQNQIHLMEIFNANPTGIDFEARWAALYEGIKRCNQAIRLLNGSEVKNKEQRLAEMRFLRGHYYFNLKIIYNQIPWIDETLVDPNEYNKKSNIEFSSDQLWEKILEEFSAAYKVLPESQADYGRPTKMAARAYMAKVYLYQSKWKECLEACDEVIQSGKYELFPDFRNVFLPENDNCSEIIFAIQLSINDGSPNNENGSYGDRLLPPGGPYPVYGFLRPTQNLVNAYKTDVKGLPYNDGKDVSENDYVDVRLDHTLARPNIPFMDVQLYDWTPREASVYGPYSPKKRLVSLNSTYYSPIWPYVNALNFYVIRYADLLLWRAEAAIETGDLETGRKYINMIRERAKNTQHVKTMDQSQDAANYKVGVYDEPFKSKNEAVQALRMERRLEMAHEGIRFFDLVRWGVADEVINAYIAKEKVFRSHLQNAHFVKGKHEYFPIPQSMIDICGTEVMKQNPGY,glycan array binding signal (z-score),[1],-0.386
same,glycan array binding signal (z-score),GlcNAc(b1-3)Gal,-0.394
same,glycan array binding signal (z-score),[2],-0.432
same,glycan array binding signal (z-score),[3],-0.308
same,glycan array binding signal (z-score),[4],-0.417
same,glycan array binding signal (z-score),Man(a1-2)Man(a1-3)Man,-0.489
same,glycan array binding signal (z-score),[5],-0.408
same,glycan array binding signal (z-score),[6],6.64
same,glycan array binding signal (z-score),[7],-0.408
same,glycan array binding signal (z-score),Neu5Ac(a2-3)Gal(b1-4)Glc,-0.368
same,glycan array binding signal (z-score),[8],-0.376
same,glycan array binding signal (z-score),[9],3.69
same,glycan array binding signal (z-score),[10],1.28
same,glycan array binding signal (z-score),Neu5Ac(a2-6)Gal,-0.428
same,glycan array binding signal (z-score),[11],-0.347
same,glycan array binding signal (z-score),[12],-0.364
same,glycan array binding signal (z-score),[13],0.5
